In PubChem BioAssay AID488815 (Broad Institute, 2010):
Measured potencies and affinities stand elsewhere. Records with an inconclusive call do not appear. Active and inactive are the calls of the source. No rule for the calls is given here.

biological target: CAAX prenyl protease 1 (Saccharomyces cerevisiae (strain ATCC 204508 / S288c)) (UniProt P47154); test: yeast CAAX protease Ste24 inhibition – biochemical, S. cerevisiae, plate reader, cherry-pick, dose response (AID 488815); details: series mostly up to 10 µM
Sequence (P47154 whole entry, looked up): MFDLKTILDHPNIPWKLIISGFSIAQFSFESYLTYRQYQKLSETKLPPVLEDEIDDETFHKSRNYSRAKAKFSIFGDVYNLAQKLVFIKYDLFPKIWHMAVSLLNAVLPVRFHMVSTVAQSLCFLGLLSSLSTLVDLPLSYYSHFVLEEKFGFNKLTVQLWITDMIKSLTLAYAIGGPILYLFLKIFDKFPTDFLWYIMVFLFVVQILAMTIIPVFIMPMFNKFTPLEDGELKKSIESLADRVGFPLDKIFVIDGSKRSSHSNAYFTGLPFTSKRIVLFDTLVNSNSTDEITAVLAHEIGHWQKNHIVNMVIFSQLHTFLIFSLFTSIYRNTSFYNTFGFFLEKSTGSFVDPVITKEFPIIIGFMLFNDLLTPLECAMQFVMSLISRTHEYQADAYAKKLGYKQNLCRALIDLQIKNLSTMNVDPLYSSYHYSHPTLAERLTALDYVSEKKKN

outcome, inactive:
CCOc1ccc(OCC)c(NC(=O)c2nnn(CC(=O)Nc3cc(C)cc(C)c3)c2N)c1, CCN1CCN(CC(O)COc2ccc3c(C)cc(=O)oc3c2)CC1 (stereo not given), O=C1CCCC(O)=C1N=Nc1ccc2ncsc2c1, COc1cc(-c2nc3ccccn3c2/N=C/c2cccc(OC)c2O)ccc1O, O=C(Nc1ccc(N2CCOCC2)c(Cl)c1)c1cc2ccccc2o1, CC(=O)N[C@@H](C)c1nc2ccccc2n1CCCN1CCN(c2nc(-c3ccc(C)cc3)cs2)CC1, COc1cccc(-c2nc(C#N)c(N3CCN(C(=O)c4ccco4)CC3)o2)c1, CCN(CC)c1ccc(C(=O)c2ccccc2C(=O)O)c(O)c1, CC1CCN(C(=O)C2CCN(S(=O)(=O)c3ccc(-n4cnnn4)cc3)CC2)CC1, O=C(c1cc(-c2ccccc2)nc2ccccc12)N1CCN(c2ccccn2)CC1, c1ccc(CNc2nc(N3CCN(Cc4ccccc4)CC3)nc3ccccc23)cc1, CC(=O)Nc1ccc(Cl)cc1C1COC(=O)C1=N (stereo not given), C#CCNC(=O)C1=C[C@@H](C2CCCCC2)C[C@@H](OCc2ccc(CO)cc2)O1, COc1ccccc1/C=C/C=N/NC(=O)CN1CCN(S(=O)(=O)c2ccc(C)cc2)CC1, O=S(=O)(c1ccccc1)c1nc(-c2ccco2)oc1N1CCCCC1, NC(=NCCCCCCN=C(N)/N=C(\N)Nc1ccc(Cl)cc1)/N=C(\N)Nc1ccc(Cl)cc1, CN(C)S(=O)(=O)c1ccc(NC(=O)/C=C/c2ccccc2Cl)cc1, CS(=O)(=O)Nc1ccccc1C(=O)NC1CC2CCC1C2 (stereo not given), CCO[C@@H]1OC(C(=O)N2CCN(Cc3ccccc3)CC2)=C[C@H](c2ccccc2)[C@H]1CCCO, O=C(COC(=O)c1ccccc1Cc1ccccc1)NC1CCS(=O)(=O)C1 (stereo not given), CCOC(=O)c1ccc(NC(=O)N2CCN(Cc3ccccc3)CC2)cc1, Nc1c(C(=O)Nc2cccc(C(=O)O)c2)sc2nc3c(cc12)CCCC3, O=C(COc1ccccc1)Nc1cccc(-c2nc3cc4ccccc4cc3[nH]2)c1, CN(C(=O)c1ccc2c(c1)SC1=NS(=O)(=O)CCN12)C(c1ccccc1)c1ccccc1, CC(=O)N(C)c1ccc(NC(=O)/C=C/c2ccccc2Cl)cc1, COc1ccc(C)cc1NC(=O)CCC(=O)Nc1ccc2nc(N3CCN(C)CC3)cc(C)c2c1, O=C(Nc1ccc(F)cc1)Oc1ccccc1N1CCOCC1, O=C(Nc1cc(S(=O)(=O)N2CCOCC2)ccc1N1CCCC1)c1cnccn1, COc1ccc(C(C(=O)NC2CCCCC2)N(C(=O)c2snc(C(N)=O)c2N)c2ccc(OC)cc2OC)cc1 (stereo not given), COc1cccc(C2CC(c3ccc(Br)cc3)=NN2C(=O)c2ccncc2)c1OC (stereo not given), Cc1cccc(N2CCc3c2nc2ccc(Br)cc2c3N)c1, Cc1ccccc1NS(=O)(=O)c1ccc(C(=O)NCC(c2ccccc2)N(C)C)cc1 (stereo not given), C=C(C)CSc1nc2sc3c(c2c(=O)n1-c1ccc(OC)cc1)CCN(C)C3, Nc1nnnn1/N=C/c1ccccc1OCc1ccc(Cl)cc1Cl, CCCCNC(=S)NNC(=O)CCn1cc(C)cn1, Cc1nc2c(C)cccn2c(=O)c1NC(=O)COc1ccccc1, CCOc1ccc(NC(=O)CCSc2ccc(C)cc2)cc1, CC1=C(C(=O)OCc2ccccc2)C(c2ccc(-c3ccccc3)cc2)NC(=O)N1CCCC(=O)O (stereo not given), CN1CCN(Cc2c(C(=O)N/N=C/c3cccc(Br)c3)nnn2-c2nonc2N)CC1, COC(C[C@H](O)C[C@H](O)[C@@H](C)OCc1ccccc1)OC
